Data on 64 compounds can be found in ChEMBL document CHEMBL3988442, “University of Dundee, Small-Polar-MMV Screening Library” (2021).

Hit rate of the full screen: of about 48,000 compounds, about 13,000 (27%) showed an effect of 50% or more. This is one part of the list.

The experiment concerns Wolbachia pipientis. Briefly: Anti-Wolbachia Cell-Based Screen. Format: functional. To be noted: 5 µM. The arrangement: scale not given: in the data most compounds retested in dose-response had high values.
With `COCCN(Cc1ccc(F)cc1Cl)C(=O)c1ccccn1`, the “Percent Effect” value is -0.554%.
In the case of `O=C(O)C(F)(F)F.O=C1CC2(CCN(CC3CC3)C2)CN1c1ccc2c(c1)OCO2` (centres undefined) it was -8.293%; in that of `CSC(C)(C)CNC(=O)Nc1cccc(-c2nccn2C)c1`, -14.94%; in that of `CC(Nc1ncnc2c1CCNC2)c1ccc(C(C)(C)C)cc1` (centres undefined), 30.56%.
Take `N#Cc1ccccc1N1CCC(Nc2nccnc2C#N)CC1`: the “Percent Effect” value is reported as -4.6%.
As for `Cn1cc(C(=O)N[C@H]2CN(S(C)(=O)=O)[C@@H]3CCCO[C@H]23)cn1`, the “Percent Effect” value is listed as 0.3212%.
`OC1(CN2CCC(Cc3ccccc3)CC2)CCC1`: the “Percent Effect” value is reported as -17.41%.
The same measure for `COc1ccc(N(CCC(N)=O)C(=O)CSc2ccc(F)c(F)c2)cc1`: 6.569%; for `CC(C)C(=O)NC1COC2(CCN(C(=O)c3ccc[nH]3)CC2)C1` (centres undefined): 3.438%.
For `CCc1ncc(C(=O)N2CCN(C(=O)COc3ccccc3)CC2)cn1`, the “Percent Effect” value is recorded as 3.835%.
In the case of `Cn1ccnc1C(=O)N1CCC2(CCN2CC2CC2)C1.O=C(O)C(F)(F)F` (centres undefined) it was -29.26%; in that of `Cn1cc(CN2CCOC(c3cccc(-c4cccc(F)c4)n3)C2)cn1` (centres undefined), 143.3%; in that of `Cc1c(C(=O)N[C@@H]2CC[C@@H](N3CCCC3)[C@@H]2O)[nH]c2ccc(F)cc12`, 79.42%.
The same measure for `Cc1cc(C)n(CC(C)NC2CCN(Cc3cccnc3)CC2)n1` (centres undefined): -17.52%; for `Cc1nc2c(c(=O)n1C)CN(C(=O)C1CCCN(C3CCCC3)C1)C2` (centres undefined): -4.359%; for `CC(C)N1CCOC(CC(=O)N2CC(c3ccncc3)C2)C1` (centres undefined): 103.1%.
In the case of `CN(C)C(=O)N1CC2(CCNCC2)c2cc(F)ccc21.O=C(O)C(F)(F)F` it was 2.852%; in that of `c1cncc(CN(CCCn2ccnc2)CC2CCOC2)c1` (centres undefined), 114.4%; in that of `Cn1ccnc1-c1cccc(NC(=O)NCCN2CCOCC2)c1`, 1.066%.
For `CCS(=O)(=O)N1C[C@@H](O)[C@H](Oc2cccc(F)c2)C1`, the “Percent Effect” value is recorded as 115.8%.
Turning to `CC1CCCN(c2ncc(C(=O)NCc3ccc(F)c(Cl)c3)c(N)n2)C1` (centres undefined), the “Percent Effect” value was 73.04%.
The same measure for `O=C(CS(=O)(=O)Cc1ccc(F)cc1)NC1CCCCNC1=O` (centres undefined): 104.6%; for `O=C(NCc1cccnc1)C1=NN(c2ccccc2)C(=O)CN1`: -0.2289%.
In the case of `Cc1ncccc1NC(=O)[C@@H]1CC[C@@H]2[C@@H](CCN2Cc2cnn(C)c2)O1.O=C(O)C(F)(F)F.O=C(O)C(F)(F)F.O=C(O)C(F)(F)F` it was -6.669%.
In the case of `O=C(CCc1ccc(Cl)s1)N1CCCC(n2cncn2)C1` (centres undefined) it was 2.271%; in that of `COc1ccc(-c2n[nH]cc2CN(C)Cc2ccoc2)c(F)c1`, 10.13%.
On to `CC(=O)c1cn(CCC(=O)NCCC(=O)O)c2ccccc12`, for which the “Percent Effect” value is 11.28%.
In the case of `CCc1ncncc1C(=O)NC1CCc2nc(C)cn2C1` (centres undefined) it was 106.8%; in that of `COCC(=O)N1CCC2(CCC2N(C)Cc2ccco2)CC1.O=C(O)C(F)(F)F` (centres undefined), -4.207%; in that of `O=C(NC(CC(F)(F)F)c1ccc(Cl)cc1)c1nc(=O)[nH][nH]1` (centres undefined), -2.983%.
In the case of `CCN1CCC(CC(=O)NCCc2nc(C)c(Cl)s2)CC1`, the “Percent Effect” value was -2.005%.
The same measure for `O=C(c1ccc(-n2cnnn2)cc1)N1CCCC(n2ccnc2)C1` (centres undefined): 90.08%; for `CCc1ccc(C2CC(=O)Nc3cc(NS(C)(=O)=O)ccc32)o1` (centres undefined): 85.79%.
On to `COc1ccccc1Oc1ncccc1CNC(=O)C(C)CN` (centres undefined), for which the “Percent Effect” value stood at 1.057%.
The same measure for `CC1(C)CN(CC(F)(F)F)CCN1CC(N)=O`: 0.007489%; for `CNC(=O)C(NC(C)=O)c1ccc(F)c(F)c1` (centres undefined): -14.34%.
Consider `CCc1nc(CN2CCCC(NCc3cc(C)no3)C2)no1` (centres undefined), for which the “Percent Effect” value came to 2.816%.
In the case of `Cn1nnc2cc(C(=O)NS(=O)(=O)c3ccc(F)cc3)ccc21` it was -8.568%.
In the case of `CCc1nn(C)c(Cl)c1CN1CCCC2(C1)CN(C)C(=O)O2` (centres undefined), the “Percent Effect” value is reported as 101.8%.
Take `Cc1ccccc1C(O)CNS(=O)(=O)Cc1cccc(C#N)c1` (centres undefined): the “Percent Effect” value was 1.082%.
Turning to `CN(C)C[C@H]1CC[C@@H](Cc2ccc3c(cnn3C)c2)O1`, the “Percent Effect” value is 15.72%.
Regarding `Cc1nc(CN2CC(CO)Oc3ccccc32)sc1C` (centres undefined), the “Percent Effect” value is recorded as -1.227%.
With `CCC1CN(C(=O)c2csc(-c3cnn(C)c3)n2)CCO1` (centres undefined), the “Percent Effect” value is 8.184%.
As to `CCn1nnc2c1C(COC)CN(C(=O)COc1ccccc1)C2` (centres undefined), the “Percent Effect” value is on record as -1.685%.
On to `Cc1ncc(CN(C)CC(O)c2ccc(Br)cc2)s1` (centres undefined), for which the “Percent Effect” value is 5.745%.
Regarding `O=C(O)C1(Cc2ccccc2Cl)CCN(c2ncccn2)CC1`, the “Percent Effect” value was found to be 4.771%.
In the case of `CN(C)CC(=O)N1CCC2(CCc3ccc(-c4ccncc4)cc32)CC1.O=C(O)C(F)(F)F.O=C(O)C(F)(F)F` it was -5.921%.
Consider `CC(C1CCN(Cc2ccc(N(C)C)nc2)CC1)N1CCOCC1` (centres undefined), for which the “Percent Effect” value is recorded as 11.4%.
As for `CN1C(=O)CCCC12CCCN(Cc1nccs1)C2.O=C(O)C(F)(F)F` (centres undefined), the “Percent Effect” value is reported as -2.009%.
In the case of `COc1ccc(CC(C)(O)CNC(=O)Cc2ccc(F)cc2)cc1` (centres undefined) it was 8.313%; in that of `Cc1cc(N2CCC(C(=O)NC3CC3)CC2)nc(-c2ccncc2)n1`, 96.2%.
Take `CCOc1ccccc1CC(=O)N1C[C@H](C2CC2)[C@@H](N)C1`: the “Percent Effect” value is 104.9%.
The same measure for `CN(C)CC1(O)CCN(Cc2cnc3c(-c4ccccc4)cnn3c2)C1` (centres undefined): -5.196%; for `Cc1ccc2c(c1)C(NCc1ccccn1)CC2` (centres undefined): 6.59%.
In the case of `COCC(=O)Nc1ccccc1Sc1c(C)n[nH]c1C`, the “Percent Effect” value is -1.881%.
As for `C[C@H](NC(=O)C1(N(C)Cc2ccccc2)Cc2ccccc2C1)C(N)=O`, the “Percent Effect” value was -2.365%.
In the case of `CC(=O)N1CC(=O)N(c2ccsc2)CC12CCN(Cc1ccoc1)C2` (centres undefined) it was 104.4%; in that of `CCCS(=O)(=O)CC(=O)N1CCCC1c1noc(C2CC2)n1` (centres undefined), -6.337%; in that of `Cc1cccc(NC(=O)N2CCOCC(CN(C)C)C2)c1C` (centres undefined), -12.45%.
For `CN(C)C(CNS(=O)(=O)c1ccc(F)cc1F)c1cccn1C` (centres undefined), the “Percent Effect” value is recorded as -13.11%.
Turning to `CN(C)C(=O)c1cccc(NC(=O)N2CCCC(C(F)(F)F)C2)c1` (centres undefined), the “Percent Effect” value was 13.97%.
The same measure for `CN(C)C(=O)c1cc2c(nc1NCC1CC1)CCNCC2`: 103.6%; for `Cc1cc(NC(=O)CN2CCN(c3nccs3)C(C)C2)no1` (centres undefined): 110.3%.
For the compound `CN(C)CC1CSCCCN1C(=O)c1ccc(-c2ccccc2)cc1` (centres undefined), the “Percent Effect” value amounted to 105.9%.
